# Results filed as inconclusive are left out. Active and inactive are the calls of the source. The calls were made as follows, unless noted: active = hit-call score of the fitted dose curve at least 0.9, where 1 is the maximum; inactive = score below 0.9.
# What was measured:
# [1] = tested on: Brachyury (BRA) Protein Expression, Deisenroth Lab, TBXT (gene 6862); test: CCTE_Deisenroth_DEVTOX-GLR_legacy_Bra: (Legacy) CCTE's DevTox GLR-Endo Assay Evaluation of Brachyury (BRA) Protein Expression, Deisenroth Lab (AID 2284329)
# Summary of the method: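 Readout: percent Bra+ cells by high-content fluorescence imaging, Bra+ meaning mean intensity 5x BMAD over pluripotent control median. RUES2-GLR cells dosed twice over 48 h differentiation; DMSO-control median subtracted before concentration-response fitting.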
# [2] = CCTE_Deisenroth_DEVTOX-GLR_legacy_CellCount: (Legacy) Viability Assessment in CCTE's DevTox GLR-Endo Assay, Deisenroth Lab (AID 2284331); details: actives raise or lower the signal
# Summary of the method: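 Nuclei count by fluorescence high-content imaging (5 fields/well) after 48 h differentiation of RUES2-GLR cells. Two exposures, 24 h apart; 1 nM - 200 uM series; n=4. Bidirectional fit vs DMSO.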
# [3] = tested on: SRY-box transcription factor 17 (SOX17) Protein Expression, Deisenroth Lab, SOX17 (gene 64321); test: CCTE_Deisenroth_DEVTOX-GLR_legacy_Sox17: (Legacy) CCTE's DevTox GLR-Endo Assay Evaluation of SRY-box transcription factor 17 (SOX17) Protein Expression, Deisenroth Lab (AID 2284341); details: actives raise or lower the signal
# Summary of the method: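 RUES2-GLR human pluripotent cells, seeded 24 h, then differentiated 48 h in defined media with two chemical exposures 24 h apart (1 nM - 200 uM, 10 points). Sox17+ fraction from high-content fluorescence imaging; bidirectional fit versus 0.2% DMSO.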
# [4] = tested on: SRY-box transcription factor 2 (SOX2) Protein Expression, Deisenroth Lab, SOX2 (gene 6657); test: CCTE_Deisenroth_DEVTOX-GLR_legacy_Sox2: (Legacy) CCTE's DevTox GLR-Endo Assay Evaluation of SRY-box transcription factor 2 (SOX2) Protein Expression, Deisenroth Lab (AID 2284346)
# Summary of the method: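 Read-out: fraction of Sox2+ cells by high-content fluorescence imaging of fixed RUES2-GLR cells after 48 h differentiation with two 24 h-spaced exposures. Positivity cutoff 5x BMAD above endoderm control median; 0.2% DMSO median subtracted.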
# [5] = tested on: SRY-box transcription factor 17 (SOX17) Protein Expression, Deisenroth Lab, SOX17 (gene 64321); test: CCTE_Deisenroth_DEVTOX-GLR_Endo_SOX17: CCTE's DevTox GLR-Endo Assay Evaluation of SRY-box transcription factor 17 (SOX17) Protein Expression, Deisenroth Lab (AID 2284413)
# Summary of the method: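 Human RUES2-GLR cells carrying an inducible fluorescent reporter are differentiated in defined media for 48 h and dosed twice, 24 h apart. After fixation and nuclear staining, imaging yields SOX17+ cell percentage relative to 0.2% DMSO-treated differentiated cells.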
# [6] = tested on: Brachyury (BRA) Protein Expression, TBXT (gene 6862); test: CCTE_Deisenroth_DEVTOX-GLR_Endo_BRA: CCTE's DevTox GLR-Endo Assay Evaluation of Brachyury (BRA) Protein Expression, Deisenroth Lab (AID 2284417)
# Summary of the method: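 RUES2-GLR human pluripotent cells, seeded 24 h, then differentiated 48 h in defined media with two chemical exposures 24 h apart (10-point series, 1 nM - 200 uM). Fixed, nuclear-stained, imaged; endpoint is percent BRA+ cells minus 0.2% DMSO control.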
# [7] = CCTE_Deisenroth_DEVTOX-GLR_Endo_CellCount: Viability Assessment in CCTE's DevTox GLR-Endo Assay, Deisenroth Lab (AID 2284420)
# Summary of the method: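 Measured 48 h after dosing: fluorescent nuclei counted by imaging in human RUES2-GLR cells under defined differentiation media, tested at 1 nM - 200 uM. Values are percent cell-count change relative to 0.2% DMSO.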
# [8] = tested on: SRY-box transcription factor 17 (SOX17) Protein Expression, Deisenroth Lab, SOX17 (gene 64321); test: CCTE_Deisenroth_DEVTOX-GLR_Pluri_SOX17: CCTE's DevTox GLR-Pluri Assay Evaluation of SRY-box transcription factor 17 (SOX17) Protein Expression, Deisenroth Lab (AID 2284427; active = hit-call score of the fitted dose curve at least 0.9, where 1 is the maximum)
# Summary of the method: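 Using an inducible fluorescent SOX17 reporter in human pluripotent RUES2-GLR cells, compounds (1 nM - 200 uM) were given twice over 48 h differentiation. Percent SOX17+ cells minus DMSO control came from high-content image analysis.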
# [9] = tested on: SRY-box transcription factor 2 (SOX2) Protein Expression, Deisenroth Lab, SOX2 (gene 6657); test: CCTE_Deisenroth_DEVTOX-GLR_Pluri_SOX2: CCTE's DevTox GLR-Pluri Assay Evaluation of SRY-box transcription factor 2 (SOX2) Protein Expression, Deisenroth Lab (AID 2284428)
# Summary of the method: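 Percent SOX2+ RUES2-GLR cells, determined by fluorescence microscopy after 48 h and two 24-h-interval chemical exposures spanning 1 nM–200 uM, served as the endpoint. Values are expressed relative to 0.2% DMSO; total cell counts assessed viability.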
# [10] = tested on: Brachyury (BRA) Protein Expression, Deisenroth Lab, TBXT (gene 6862); test: CCTE_Deisenroth_DEVTOX-GLR_Pluri_BRA: CCTE's DevTox GLR-Pluri Assay Evaluation of Brachyury (BRA) Protein Expression, Deisenroth Lab (AID 2284429; active = hit-call score of the fitted dose curve at least 0.9, where 1 is the maximum)
# Summary of the method: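 RUES2-GLR reporter line; 48 h mesoderm differentiation; two exposures, 24 h apart; 1 nM - 200 uM, 10 points; nuclear stain, high-content imaging, 5 fields/well; endpoint = %BRA+ cells of total count minus 0.2% DMSO; n=4.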
# [11] = CCTE_Deisenroth_DEVTOX-GLR_Pluri_CellCount: Viability Assessment in CCTE's DevTox GLR-Pluri Assay Evaluation of Total Cell Counts, Deisenroth Lab (AID 2284430)
# Summary of the method: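 Cytotoxicity readout: fluorescent nuclei counts by high-content imaging, expressed as percent change relative to 0.2% DMSO. Human RUES2-GLR pluripotent line differentiated 48 h, dosed twice at 24-h intervals across 1 nM - 200 uM (10 points).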
structure (smiles),measurement,setting,value
Nc1cccc2c1C(=O)N(C1CCC(=O)NC1=O)C2=O (stereo unspecified),outcome,[1],inactive
same,AC50,[2],272 nM (active)
same,AC50,[3],67 nM (active)
same,AC50,[4],155000 nM (active)
same,AC50,[5],58.7 nM (active)
same,AC50,[6],29500 nM (active)
same,AC50,[7],281 nM (active)
same,outcome,[8],inactive
same,AC50,[9],1040 nM (active)
same,AC50,[10],25100 nM (active)
same,outcome,[11],inactive
